Out of some 330,000 compounds screened, about 7,300 (2.2%) were called active. What follows is part of a selection rich in actives, with near analogues and random picks from the rest. Values without a mark were called inactive.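 The calls were made as follows: active = inhibition of at least 40%; inactive = the rest.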
Assay: growth inhibition of tim10-1 ts yeast – luminescence, uHTS, primary screen (AID 463190);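 also: mutant grown at 25 °C; 0% = DMSO wells with yeast and 100% = wells holding no yeast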
Details: S. cerevisiae tim10-1 ts strain growth, BacTiter-Glo, 24 h; at 20 µM; stronger effect = higher value

SMILES	inhibition
CN(Cc1c(F)cccc1Cl)C(=O)CNC(=O)c1ccc2c(c1)OCO2	7.42%
CCOc1ccc(C(c2c(C)[nH][nH]c2=O)c2c(C)[nH][nH]c2=O)cc1OCC	45.9% (active)
CN(C(=O)COc1nnc(-c2cccs2)c(-c2cccs2)n1)c1ccccc1	46.6% (active)
N#C/C(=C\c1cccnc1)C(=O)Nc1ccc(SC(F)F)cc1	52.5% (active)
Cc1[nH]c2ccccc2c1C(=O)CSCC(=O)O	12.6%
CC(Sc1nn(-c2ccc(Cl)cc2)c(=S)s1)C(=O)NCC1CCCO1 (centres undefined)	25.6%
CCOC(=O)C1(S(=O)(=O)c2ccccc2)CCN(Cc2ccccc2)CC1	41.1% (active)
Cc1cccc(/C=N/NC(=O)CNc2cccc3ccccc23)n1	23.6%
Cc1cccc(NC(=O)c2sc3nc(N4CCOCC4)c4c(c3c2N)CCCC4)c1	32%
CCc1noc(C)c1C(=O)Nc1nc2ccc(OC)cc2s1	26.7%
COc1cccc(-c2cc3nc4c(c(N5CCC6(CC5)OCCO6)n3n2)CCCC4)c1	41.5% (active)
Nc1cccc(-c2cc(-c3ccccc3)nc(-c3cccc(N)c3)n2)c1	26.4%
COc1cccc2c1OCC1COc3c(c(=O)n(C)c(=O)n3C)C21 (centres undefined)	-6.86%
Cc1cc([N+](=O)[O-])nn1CCCC(=O)Nc1cccnc1Cl	16.8%
CCOC(=O)c1c(C)oc2cc(Br)c(OCC(N)=O)cc12	1.54%
CCCCN(CCCC)CC(O)Cn1c2ccccc2c(=O)c2ccccc21 (centres undefined)	14.3%
COCCCn1c(SCc2cccc(OC)c2)nc2cc(OC)c(OC)cc2c1=N	28.6%
O=C(NCc1ccco1)C1(c2ccc(Cl)cc2)CCCC1	29.4%
Cc1cccc(NC(=S)N2CCCC(c3nc4ccccc4[nH]3)C2)c1 (centres undefined)	0.466%
CCOC(=O)N1CCN(C(=O)c2cc3c(-c4ccc(Cl)cc4)nn(C)c3s2)CC1	40.4% (active)
CC1CCC2(CC1)NC(=O)N(CC(=O)c1ccc3c(c1)OCO3)C2=O (centres undefined)	-17.1%
COC(C(=O)NCc1ccccc1C)c1ccccc1 (centres undefined)	-2.01%
CCOC(=O)c1c(C)oc2cc(Sc3ccccc3)c(O)c(O)c12	34.3%
COC(=O)c1cc(NC(=O)c2nn(C)c(=O)c3ccccc23)cc(C(=O)OC)c1	13.9%

SMILES	inhibition
C#C[C@]1(O)CC[C@H]2[C@@H]3CCC4=CC(=O)CC[C@@H]4[C@H]3CC[C@@]21CC	12.4%
Cc1cc(N=Nc2ccc3ccccc3c2)ccc1O	57.7% (active)
COc1ccc(/C(N)=N/OC(=O)Oc2ccccc2)cc1	5.03%
O=C(C1CCCN(S(=O)(=O)c2ccccc2)C1)N1CCN(c2ccc(F)cc2)CC1 (centres undefined)	17.6%
COC(=O)C1=C(C)N=C2SC(C)C(=O)N2C1/C=C/c1ccccc1 (centres undefined)	19%
Cc1ccc(C(=O)O/N=C(\N)c2ccccn2)cc1Cl	26.8%
N#Cc1ccc(CSc2ncccn2)cc1	-2.68%
Cc1ccc(Nc2c(F)c(F)c(F)c(F)c2C(=O)O)c(C)c1	-6.12%
COc1ccc(C(C[N+](=O)[O-])n2nc(C)cc2C)cc1 (centres undefined)	43.3% (active)
COc1cc(/C=N/NC(=O)Cc2ccccc2)cc(OC)c1OC	2.14%
N#C/C(=C\c1ccc(N2CCOCC2)o1)C(=O)N1CCOCC1	9.56%
CCOC(=O)N1CCC(N2Cc3cccc(C(=O)Nc4ccc(S(=O)(=O)N(CC)CC)cc4)c3C2=O)CC1	17.7%
COC(=O)C(C)NC(=O)COc1ccc2ccccc2c1 (centres undefined)	8.45%
O=C(N/N=C1\CCSC1)c1cc(Cl)ccc1O	-11.5%
CCn1c(=O)c([N+](=O)[O-])c(NCc2ccc3c(c2)OCO3)c2ccccc21	2.3%
OC(COCCC12CC3CC(CC(C3)C1)C2)CN1CCCCC1 (centres undefined)	4.4%
COc1cccc(CNC(=O)C2CCN(S(=O)(=O)c3cccc4cccnc34)CC2)c1	13.9%
COc1ccc(N2CCN(c3ccc([N+](=O)[O-])cc3Cl)CC2)cc1	-1.93%
CS(=O)(=O)c1sc2nc(-c3ccccc3)cc(-c3ccccc3)c2c1N	49.2% (active)
COc1ccc(C2=NN(C(C)=O)C(c3ccccc3)C2)cc1 (centres undefined)	19.4%
O=C(OCC(=O)N1CCCC1=O)c1cc(S(=O)(=O)N2CCOCC2)ccc1Cl	-17.2%
Cc1ccsc1C(=O)OCC(=O)c1cc(C)n(CC2CCCO2)c1C (centres undefined)	33%
CN(C)C(=O)c1ccc(NC(=O)c2ccccc2-c2ccccc2)cc1	3.15%
Cc1cc(C)cc(C(=O)NC(=S)Nc2ccc3[nH]c(=O)[nH]c3c2)c1	12.4%

SMILES	inhibition
COc1ccc(CCNC(=O)COC(=O)c2ccc[nH]c2=O)cc1	7.85%
NNC(=O)c1oc2nc(-c3ccccc3)cc(-c3ccco3)c2c1N	19.9%
Nc1cc(OC(=O)c2ccccc2Br)nn1S(=O)(=O)c1ccccc1	57.5% (active)
O=C1CC(c2cccc(Cl)c2)CC(O)=C1C=Nc1ccccc1 (centres undefined)	21.6%
CCN(CC)C(=O)c1sc2nc(-c3ccccc3)ccc2c1N	21%
CCCCn1c(SCC(=O)N2CCOCC2)nc2c1c(=O)n(C)c(=O)n2C	0.276%
O=c1nc(N/N=C/c2ccco2)cn[nH]1	17.8%
O=C(O)c1n[nH]nc1-c1ccccc1	-4.76%
COc1ccc(OC)c(-c2c(=O)n(OCc3ccccc3Br)c3ccccc3[n+]2[O-])c1	47.1% (active)
CCNc1nc(NCC)nc(N(C)n2cnnc2)n1	13.1%
C=CCn1c(SCC(=O)NC)nnc1C12CC3CC(CC(C3)C1)C2	11.2%
CC(C)C(OC(=O)c1cccs1)C(=O)NC1CCCCC1 (centres undefined)	14.5%
Cc1cccc(CN2CCC(CNC(=O)Nc3ccc(F)c(Cl)c3)CC2)c1	41.3% (active)
O=C(NCc1ccccc1)C(c1cccnc1)N(C(=O)c1csnn1)c1ccc(F)cc1 (centres undefined)	-25%
COc1ccc(OC)c(C2C3=C(N=c4s/c(=C\c5cccc(O)c5)c(=O)n42)c2ccccc2CC3)c1 (centres undefined)	22%
O=C(CSc1ccc(-c2ccc(Br)cc2)nn1)NCC1CCCO1 (centres undefined)	17.5%
CC(=O)c1cc(CN2CCC(n3nccc3NC(=O)c3ccccc3Cl)CC2)cs1	-3.89%
CCCCNCc1ccc(SC)cc1	-1.78%
O=C(Nc1cccc2cccnc12)c1cccc(Cl)c1	20.4%
O=C1CC2(CC(c3ccc(Cl)cc3)=NO2)C(=O)N1c1ccccc1 (centres undefined)	-3.93%
COc1cc(C(c2c(NC(=O)c3ccco3)sc(C)c2C)N2CCOCC2)cc(OC)c1OC (centres undefined)	20.7%
O=C(Nc1ccccc1N1CCOCC1)c1ccncc1	-6.96%
O=C(CN1CCN(c2ccccc2)CC1)Nc1ccc(F)cc1	-0.126%
O=C(Cc1nc2ccccc2[nH]c1=O)c1ccc(Cl)cc1	5.58%

SMILES	inhibition
O=C(NC1CCCC1)c1cc(-c2ccccc2)on1	-21.5%
O=C(Nc1cccc(F)c1)c1coc(=O)c(Br)c1	18.9%
O=C1/C(=C\c2ccccc2Cl)SC(=S)N1CCC(=O)N1CCCc2ccccc21	41.3% (active)
CCNC(=S)N1CCN(CCN=CC2=C(O)CC(C)(C)CC2=O)CC1	-11.3%
Nc1nc(CC(=O)CSc2ccc(Cl)cc2)nc(Nc2ccc(F)cc2)n1	1.48%
CCOC(=O)NNc1cc(C(F)(F)F)ccn1	-3.69%
NC(=O)c1sc2nc3c(c(-c4ccccc4)c2c1N)CCC3	41.3% (active)
COc1cc(/C=N/n2c(C)n[nH]c2=S)ccc1OCc1ccccc1	34.8%
Cc1sc2c(c1C)c(=O)n(-c1ccccc1)c1nncn21	20.4%
CCOC(=O)COn1c(=O)c(-c2ccc(OCC)cc2)[n+]([O-])c2ccccc21	31.6%
CCCCN=C1C([N+](=O)[O-])=CC=C2C1=NC1(CCCCC1)N2O	9%
COc1ccc(/C=C(\C#N)C(=O)ONC2=NCCCCC2)cc1	48.2% (active)
Oc1c(C(c2ccccn2)N2CCOCC2)ccc2cccnc12 (centres undefined)	43.7% (active)
O=C(O)CCCC(=O)N1N=C(c2ccco2)CC1c1ccco1 (centres undefined)	-34.5%
CCCOc1ccc(Cc2c(Cl)nc(SC)nc2NC)cc1	35.5%
Cc1ccsc1C(=O)NCCc1ccco1	-19%
Cc1oc(C(N)=O)cc1COc1ccc(C(N)=O)cc1	-9.15%
CS(=O)(=O)N(CC(=O)Nc1ccc(Cl)c(Cl)c1)C1CCCCC1	35.1%
Nc1ccccc1SC(C[N+](=O)[O-])c1ccccc1 (centres undefined)	48.9% (active)
O=S(=O)(Nc1cccc(Oc2ccc(Cl)cc2)n1)c1ccc(F)cc1	43.9% (active)
CCC1CCCCN1S(=O)(=O)Cc1ccccc1Cl (centres undefined)	25.3%
CCOC(=O)c1c(-c2ccccc2)oc2ccc(OCC(N)=O)cc12	18.7%

From PubChem BioAssay AID463190 (Sanford-Burnham Center for Chemical Genomics, 2010)
